# Data taken from PubChem BioAssay (NCATS).
# Records with an inconclusive call do not appear. Values without a mark were called inactive. Activity calls are given as the source filed them. Calls follow the shape of the dose curve; as a rule, active = well fitted cell-killing curve with a large enough effect; inconclusive = small, poorly fitted or top-dose-only effect, or effect the other way; inactive = flat fitted curve, though single readings scatter.
# System: CAOV3
# Experiment: Primary qHTS to identify gynecologic anti-cancer compounds using libraries of approved drugs and bioactive compounds (AID 1345084); also: nearly all actives have a fitted effect of over 55% in size
# Conditions: Gynecologic cancer cell panel viability, ATPlite luminescence, 48 h; series mostly up to 57.5 µM; activity change, negative = cytotoxicity: at the top concentration
# Excerpt: National Center for Advancing Translational Sciences [NCATS] Assay Overview: Chemotherapeutic drug responses vary from cancer to cancer and from patient to patient. These variations could be caused by a number of factors including patient genomic background, tumor mutations, tumor heterogeneity, and aspects of drug treatment. Chemotherapeutic drug resistance is also a common issue and can lead to ineffective treatment and patient death. Here we have profiled the cell killing effects of thousands of compounds to characterize the responses in three gynecological cancers, identify cancer-selective compounds, and understand the diversity of responses to these compounds from pan-cancer suppressors to single cell line selective compounds. In this assay, we screened a 7,914 compound drug library that included approved drug and bioactive compounds in six ovarian, three cervical, and […] placental cancer cell lines using the ATPlite assay for cell viability. […] The cervical cancer cell lines included HeLa, Ca Ski, and C-33 A. The placental cancer cell lines included JEG-3. HEK 293T cells were used as the control cell line to determine the selectivity index. ATPlite is a luminescence based assay reliant on the conversion of a luciferase substrate to light in the presence of ATP. As a cytotoxic compound will suppress growth and decrease the number of cells, the concentration of ATP will decrease, and less light signal will be detected in the well.
# Assay Protocol Summary: 1,000 cells in 4 uL of media were dispensed into white, solid bottom 1536-well plates using a Multidrop Combi (Thermo Scientific). The Assay plates were incubated for 16 hours at 37 C with 5% CO2 in assay plates, followed by the addition of 23 nL of DMSO or drug dissolved in DMSO. Each compound was assayed in five concentrations (0.092, 0.46, 2.3, 11.5, and 57.5 uM), using the automated Wako 1536 Pin Tool workstation and incubated at 37 C with 5% CO2 48 hours. 4 uL of ATPlite, the ATP monitoring reagent, was then added to the each well of the assay plates using the Multidrop Combi reagent dispenser followed by incubation for 15 minutes at room temperature. The resulting luminescence was measured using the ViewLux plate reader.
# % is scaled to controls: 0 for no effect and ±100 for the full control effect; potency is read from the fitted curve at half-maximal effect.
Structure (SMILES),"activity change, negative = cytotoxicity",Potency
N[C@@H](Cc1c[nH]c2ccc(O)cc12)C(=O)O,10.8%,–
C[C@@H]1CC(=O)NN=C1c1ccc(NN=C(C#N)C#N)cc1,–,inactive
COc1ccc2c(c1)c(CC(=O)O)c(C)n2C(=O)c1ccc(Cl)cc1,-0.371%,–
CC(C)(Oc1ccc(C2CC2(Cl)Cl)cc1)C(=O)O (stereo not given),1.49%,–
C[C@](N)(Cc1ccc(O)c(O)c1)C(=O)O,-2.69%,–
NC(=O)OCC(COC(N)=O)c1ccccc1,-1.42%,–
COC(=O)Nc1nc2ccc(C(=O)c3cccs3)cc2[nH]1,-20.1%,–
Clc1ccc2c(c1)C(N1CCNCC1)=Nc1ccccc1O2,–,inactive
COc1ccccc1OCCNCC(O)COc1cccc2[nH]c3ccccc3c12 (stereo not given),-4.66%,–
CC(C(=O)O)c1cccc(C(=O)c2ccccc2)c1 (stereo not given),-0.191%,–
Cc1ccccc1N1C(=O)c2cc(S(N)(=O)=O)c(Cl)cc2NC1C (stereo not given),13.6%,–
CCCCc1oc2ccccc2c1C(=O)c1cc(I)c(OCCN(CC)CC)c(I)c1,11.1%,–
COc1cc2nc(N3CCN(C(=O)C4COc5ccccc5O4)CC3)nc(N)c2cc1OC (stereo not given),-22.7%,–
Cn1ccc2cc3c(cc21)CCN3C(=O)Nc1cccnc1,2.56% [at 25.3 µM],–
CN1CCC(=C2c3ccccc3CC(=O)c3sccc32)CC1,-0.794%,–
NS(=O)(=O)c1cc2c(cc1Cl)NCNS2(=O)=O,-2.78%,–
CC[C@@]1(O)C(=O)OCc2c1cc1n(c2=O)Cc2cc3c(CN(C)C)c(O)ccc3nc2-1,–,3.16 µM (active)
O=c1c(-c2ccc(O)cc2)coc2cc(O)cc(O)c12,-20.5%,–
CCOC(=O)Nc1ccc(NCc2ccc(F)cc2)nc1N,15.7%,–
OCCN1CCN(CCCN2c3ccccc3Sc3ccc(C(F)(F)F)cc32)CC1,-2.06%,–

Structure (SMILES),"activity change, negative = cytotoxicity",Potency
Nc1nnc(-c2cccc(Cl)c2Cl)c(N)n1,9.52%,–
NC12CC3CC(CC(C3)C1)C2,-1.43%,–
Nc1nc2c(ncn2COC(CO)CO)c(=O)[nH]1,10.7%,–
COc1cc2nc(N(C)CCCNC(=O)C3CCCO3)nc(N)c2cc1OC (stereo not given),-6.24%,–
Cc1cn([C@H]2C=C[C@@H](CO)O2)c(=O)[nH]c1=O,10.9%,–
Nc1ccn([C@H]2CC[C@@H](CO)O2)c(=O)n1,6.17%,–
CN1C(C(=O)Nc2ccccn2)=C(O)c2ccccc2S1(=O)=O,-0.123%,–
O=C(c1ccc(F)cc1)C1CCN(CCn2c(=O)[nH]c3ccccc3c2=O)CC1,–,inactive
CC(C)C(=O)Nc1ccc([N+](=O)[O-])c(C(F)(F)F)c1,-9.73%,–
COc1cc2c(c(OC)c1OC)-c1ccc(OC)c(=O)cc1[C@@H](NC(C)=O)CC2,-3.47%,–
CC(COc1ccccc1)N(CCCl)Cc1ccccc1 (stereo not given),11.4%,–
CN(CCOc1ccc(NS(C)(=O)=O)cc1)CCc1ccc(NS(C)(=O)=O)cc1,8.24%,–
COc1ccccc1N1CCN(CC(O)COc2cccc3ccccc23)CC1 (stereo not given),–,12.6 µM (active)
CN1CCC(=C2c3ccccc3C=Cc3ccccc32)CC1,-6.89%,–
O=C1c2c(O)ccc(O)c2C(=O)c2c(NCCNCCO)ccc(NCCNCCO)c21,–,3.16 µM (active)
Cc1cn([C@H]2C[C@H](N=[N+]=[N-])[C@@H](CO)O2)c(=O)[nH]c1=O,-15.2%,–
Cn1cnc2c1c(=O)[nH]c(=O)n2C,0.313%,–
Clc1ccc(C(c2ccccc2Cl)C(Cl)Cl)cc1 (stereo not given),-27.6%,–
CC1(CN2CCC(n3c(=O)[nH]c4ccccc43)CC2)OCc2ccccc2-n2cccc21 (stereo not given),-10.7%,–
Cc1ccc(-c2cc(C(F)(F)F)nn2-c2ccc(S(N)(=O)=O)cc2)cc1,–,inactive
